Only some compounds are listed: those with a hit (about 21% of all), similar ones and a draw of the others.
HCV inh – blocks hepatitis C virus. 3.4% of 340,000 active. Potency, µM (doses to about 41.8 µM), for inactives: top-dose activity change, negative = inhibition, hits mostly inhibitors. Huh7.5.1 HCVcc-Cre infection, luciferase reporter, 44 h; also: potency is read from the fitted curve at half-maximal effect; % is scaled to controls: 0 for no effect and ±100 for the full control effect
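A cell-based infection assay in which seeded cells (1,000 per well) receive test compound after 4 h, are inoculated with HCVcc-Cre at approximately 0.5 moi, and are incubated 44 h before luminescence detection.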
AMA1-RON2 inh – disrupts binding of P. falciparum AMA1 to RON2 | AlphaScreen AMA1-biotinylated RON2 peptide binding | Potency, µM (series often up to 58.2 µM), without a hit: at the highest dose activity change, negative = inhibition, actives largely listed as inhibitors | 0.2% of 360,000 active | AID 720542;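 also: potency is read from the fitted curve at half-maximal effect; 0% = vehicle wells and -100% = peptide control; nearly all actives have a fitted effect of over 45% in size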
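AMA1 (3D7) with his tag at 25 nM final met compounds first, then biotinylated RON2 peptide at 25 nM; detection used donor plus acceptor beads, 10 µg/mL apiece, read by AlphaScreen after 30 min at room temperature.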
Pf growth 96h – P. falciparum growth inhibition at 96 hour, primary screen for plastid delayed-death inhibitors | P. falciparum luciferase reporter growth, 96 h | Potency, µM (titrated, usually from 28.7 µM), for the others: at the highest dose activity change, negative = inhibition, hits mostly inhibitors | 6.9% of 320,000 active | AID 504834; also: potency is read from the fitted curve at half-maximal effect; % is scaled to controls: 0 for no effect and ±100 for the full control effect
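96 h incubation, 37 C, 5% CO2, of luciferase-reporter P. falciparum-infected RBCs (2% hematocrit, 0.05% parasitemia final) with test compounds; endpoint luminescence.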
Pf growth 48h – inhibits P. falciparum growth in the first generation, 48 h | P. falciparum luciferase growth in erythrocytes, 48 h | Potency, µM (doses to about 28.7 µM), inactives show top-dose activity change, negative = inhibition, most hits filed as inhibitors | 5.9% of 310,000 active | AID 504832; also: potency is read from the fitted curve at half-maximal effect; % is scaled to controls: 0 for no effect and ±100 for the full control effect
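Read-out is firefly luciferase luminescence from an integrated reporter in P. falciparum, so falling signal marks reduced parasite growth. Infected erythrocytes were at 2% hematocrit and 0.1% parasitemia (final) in Albumax-supplemented RPMI 1640.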
Cycloheximide cs – counter-screen for Shiga toxin inhibitors: cycloheximide protein synthesis inhibition; cell reporter, cycloheximide protein synthesis inhibition counterscreen; max response, %; 12% of 300,000 active; in the data active = max response mostly above about 13%, no sharp cut-off; inactive = mostly below about 14%; also: read at 38.3 µM for the half of the compounds with a filed dose; 0% is about no effect
Shiga inhibitor – inhibitors of Shiga toxin in Vero cells; inhibition, % at 38.7 µM; Vero cells, Shiga toxin protein synthesis inhibition reporter; 9.2% of 290,000 active; AID 2315; in the data active = inhibition mostly above about 28%, no sharp cut-off; inactive = mostly below about 43%; also: 0% is about no effect
* marks the source's active call; other numbers are inactive results; ? = inconclusive; . = no result given; [ ] = dose if it differs, or a comment. Unless noted, calls follow the shape of the dose curve; as a rule, active = well fitted curve in the direction sought with a large enough effect; inconclusive = small, poorly fitted or top-dose-only effect, or another doubt; inactive = no such curve, though single readings can be large; an effect the other way counts as inactive or inconclusive.

SMILES	HCV inh	AMA1-RON2 inh	Pf growth 96h	Pf growth 48h	Cycloheximide cs	Shiga inhibitor
Cn1nccc1C(=O)Oc1ccc(/C=N/NC(=O)c2ccccc2O)cc1	22%	-28%	65%	?	25	75*
CC(=O)Nc1ccc(NC(=O)[C@@H](NC(=O)N2C[C@H]3C[C@@H](C2)c2cccc(=O)n2C3)C(C)C)cc1	20%	-10%	66%	45%	-3	-2
COc1ccc(N2CCN(C(=S)Nc3ccccc3)CC2)cc1	-10%	-12%	?	4%	-2	1
COc1ccc(/C=C/CN2CCCC(CO)(Cc3cccc(Cl)c3)C2)cc1 (configuration not stated)	-8%	-5%	12%	13µM*	-2	2
CSc1ccc(/C=C(/NC(=O)c2ccco2)C(=O)N2CCCCC2)cc1	-13%	-1%	?	-5%	-3	-3
Cn1c(N)c(C(=O)COC(=O)COc2ccccc2Cl)c(=O)n(C)c1=O	11%	-11%	35%	13%	.	.
COc1ccccc1CNC(=O)C1CC(c2c(Cl)cccc2Cl)=NO1 (configuration not stated)	?	40%	?	32%	11	-18
O=C(NC1CCCC1)C(c1ccc(F)cc1)N1CCC(O)(c2ccc(Cl)cc2)CC1 (configuration not stated)	.	-3%	.	.	.	.
COc1ccc(C(C)(O)c2nc(-c3cccc(C(F)(F)F)c3)cs2)cc1 (configuration not stated)	.	15%	.	.	.	.
COc1cc(OC)nc(Oc2cc(C=O)ccc2OC)n1	19%	-1%	-21%	-5%	-1	19
COc1ccccc1C(=O)Nc1ccc(S(=O)(=O)N2CCCCC2c2cccnc2)cc1 (configuration not stated)	?	-16%	3.3µM*	?	9	-7
O=C(CSc1nc2ccccc2[nH]1)NCc1ccco1	14%	23%	-21%	38%	29	65
NC(N)=N/N=C/c1ccc2cccc(OCc3ccccc3)c2n1	13µM*	23%	?	?	1	5
CSCCC(NS(=O)(=O)c1ccccc1F)C(=O)NCCCn1nc(C)cc1C (configuration not stated)	18%	0%	31%	6%	.	.
Cc1noc(C)c1CSCC(=O)Nc1cc(C(F)(F)F)ccc1N1CCCCC1	?	-25%	?	4.7µM*	.	.
Nc1nnc(SCCOc2ccccc2)s1	-7%	2%	?	46%	17*	27*
CN(Cc1ccccc1)C(=O)c1ccc(NC(=O)Cc2ccc(NC(=O)C3CCN(S(=O)(=O)c4cccc([N+](=O)[O-])c4)CC3)cc2)cc1	13µM*	-7%	.	.	.	.
COc1cccc(N2CCN(C(=S)Nc3ccccc3OC)CC2)c1	-6%	-4%	9.3µM*	-14%	-2	.
CC(C)c1ccc(OCc2ccc(C(=O)N(C)C)o2)cc1	-8%	16%	37%	1%[0.00184 µM]	65*	151*
O=C(Nc1ccc(F)cc1F)c1cccn(Cc2ccccc2)c1=O	-26%	-9%	81%	15µM*	37	41
COc1ccccc1-c1sc2ccccc2c1-c1ccc(O)cc1	5.6µM*	8%	.	.	.	.
Cc1c(C(=O)Nc2nccs2)oc2ccc(F)cc12	16%	0%	348%	326%	.	.
O=C(Nc1cccc(F)c1)N1CC=C(n2c(=O)[nH]c3ccccc32)CC1	?	4%	32%	10µM*	-1	-6
COCCn1c(C)cc(C(=O)COC(=O)c2ccc(Cl)c(S(N)(=O)=O)c2)c1C	0%[8.37 µM]	?	120%	-65%	.	.
O=C(COc1ccccc1)NC1CCCCC1	33%	4%	15%	7%	11	-7
SMILES	HCV inh	AMA1-RON2 inh	Pf growth 96h	Pf growth 48h	Cycloheximide cs	Shiga inhibitor
CC1CCN(C(=O)CS(=O)(=O)Cc2ccccc2)CC1	6%	2%	382%	103%	35*	77*
C=CCNC(=S)N1CCN(Cc2ccc3c(c2)OCO3)CC1	1%	-18%	?	?	-2	.
O=C(NCc1ccccc1)C1c2ccccc2OCC(=O)N1Cc1cccnc1 (configuration not stated)	.	18%	.	.	.	.
CC(C)[C@H](NS(=O)(=O)c1cccc(Cl)c1)C(=O)OCC(=O)NC(=O)CN1CCCC1=O	-2%	-3%	-1%	-19%	.	.
CCCCc1ncc(CN2CCC(n3nccc3NC(=O)c3ccccc3OC)CC2)[nH]1	-4%	12%	?	?	-1	-2
CC(/C=N/NC(=O)C(O)c1ccccc1)=C\c1ccccc1 (configuration not stated)	9%	11%	43%	64%	14*	45*
